Test results from the supplement of paper PMC3334620.
In all, about 33,000 sequences were measured (“E-score (-0.5 to 0.5)”: median about -0.013, highest 2% from about 0.3 on). The sample holds the highest values, similar sequences and a random draw of the others, so the mix is not that of the screen.

Target: T1, Msn1 (UniProt P22148)
T1 sequence: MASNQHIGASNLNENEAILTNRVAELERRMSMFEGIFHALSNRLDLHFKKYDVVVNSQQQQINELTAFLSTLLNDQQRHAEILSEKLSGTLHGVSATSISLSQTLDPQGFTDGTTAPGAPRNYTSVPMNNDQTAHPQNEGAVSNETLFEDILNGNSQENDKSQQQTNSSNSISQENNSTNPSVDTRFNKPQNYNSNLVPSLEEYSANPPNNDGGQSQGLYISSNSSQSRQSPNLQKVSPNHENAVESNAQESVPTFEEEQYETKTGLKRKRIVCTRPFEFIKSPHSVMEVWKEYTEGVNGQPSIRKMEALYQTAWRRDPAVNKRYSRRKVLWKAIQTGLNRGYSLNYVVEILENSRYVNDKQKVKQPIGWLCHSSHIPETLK
Assay: PBM E-score (8-mer binding enrichment) (E-score (-0.5 to 0.5)); higher = stronger / more preferred TF binding
Conditions: protein concentration: 200 nM; construct: GST-full length
In short: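 E-scores (a modified Wilcoxon-Mann-Whitney statistic) were assigned by the Universal PBM Analysis Suite to every ungapped eight-base word pooled with its reverse complement. The input came from universal all-10-mer Agilent arrays made double-stranded by primer extension and probed with GST-tagged yeast transcription factors at about 100-200 nM. Fluorescent anti-GST detected bound protein, and masliner normalised the scans.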

Sequence | PBM E-score
TACAAGGA | 0.197
AATGACAC | 0.213
ACTGAACA | 0.0547
GACATAAC | 0.396
AGACTTGC | -0.136
AATTGTCC | 0.488
GGTGTCTA | 0.0447
AAGACAAC | 0.221
ATAGATCC | -0.0574
AGACAAGC | 0.307
CGCAGACA | 0.323
CCAGATTC | -0.389
TTCGACAA | 0.191
AATGTCTG | 0.436
AAGGACGC | 0.167
ATAGTTTG | 0.274
ACACAATA | 0.15
AATCAAAA | 0.089
TACACAAA | 0.205
GAATGTCA | 0.373
GACATTGA | 0.386
GGGAGCAC | -0.276
ATGACAAC | 0.311
ATACTAGA | 0.125
AGTCAGGC | 0.0431

Sequence | PBM E-score
GAAATGTA | 0.245
TGGGACCA | -0.117
CGCGGACA | 0.329
GGAGCTCA | -0.0253
GCGTCCTA | 0.168
GAAAGACA | 0.227
TCGGGACA | 0.456
CGATGTCA | 0.0775
TACAAGAA | 0.169
TCAAGACA | 0.247
ATTGCTGC | -0.0878
AGACACAT | 0.197
AGTACATC | 0.131
AGACAAGA | 0.3
GCCCGGAA | 0.0421
ACATTTAT | 0.319
GACATTTA | 0.474
GTGCCTGA | -0.25
GGGCCTAA | -0.0118
CCACAAAA | 0.0569
CGTTGGAA | -0.0918
AAACGTCT | 0.24
CGTCGCAA | 0.0166
CGACATAC | 0.281
ACATTTCC | 0.329

Sequence | PBM E-score
GATGTCAC | 0.26
CGATGACG | -0.158
CTCGTCCC | 0.228
AATAAAGT | 0.209
AGCATGTC | 0.318
AACCCGTT | -0.0539
CGATTTGA | -0.163
CGGGACTC | 0.0112
CAGACAGA | 0.0672
TGCAGGAA | 0.0458
ATCAGACA | 0.173
TACATAAA | 0.15
GAGTCTCA | 0.00041
ATGTCTGA | 0.425
CACCAACG | 0.185
AGTGGTCG | -0.0675
AGATTTTG | 0.0738
CAGATGTA | -0.0817
CAGTCCTA | 0.0807
CAGACATC | 0.246
CAAGTCCC | 0.148
GTGTCCCA | 0.439
ATTGTCGA | 0.144
ATACATGA | 0.073
CCACCACA | -0.214

Sequence | PBM E-score
ATGGACAG | 0.251
CTCTACGA | 0.0394
CAGGTGGA | -0.193
ACAATGTC | 0.452
CGTACATA | 0.296
CCAGGGAC | 0.0428
GACAGGAC | 0.17
CTTTAATA | 0.193
CTAGGACC | -0.0875
ACGAGGAC | 0.324
ATAAAGCC | -0.151
ACATATGA | 0.311
ACGGACCT | 0.0608
AGGACACG | 0.467
GCCGGTAA | 0.146
ACGAGGCG | 0.0795
TACAGACA | 0.371
ACAAATTG | 0.301
TAGGAATA | 0.0598
CGCTGACG | -0.24
CACTGGGA | 0.131
CCCCAGCC | -0.271
CCAGCGCG | -0.158
GGGACAAC | 0.375
GCATATTA | 0.0109

Sequence | PBM E-score
CAGATAAG | 0.102
GTAAGCTA | 0.0896
CGCCAATC | -0.0945
AACTTGTA | 0.107
CTTTGTAA | 0.168
CTCAGACC | -0.138
AGCCCCGC | -0.0507
CCGTTGTA | 0.187
GCCAGGAC | 0.212
TGTCTTAA | 0.375
TAGACACA | 0.163
CCCGACAA | 0.329
ATCCTAAA | -0.0285
ATTGTCTA | 0.391
AGGACTAC | -0.122
CAATTTCC | 0.0903
ATTTTGTC | 0.468
TACATTAA | 0.277
CTTGTCGC | 0.166
CAATGTAG | -0.109
GCGCTTGA | 0.00998
ATATCTGA | 0.112
GATGGCGC | -0.252
CATATTAG | 0.193
CAATTGTA | 0.184

Sequence | PBM E-score
CGGACAGC | 0.182
CTCTGATA | 0.112
CGGTCCTA | -0.185
CAACTTTC | -0.0177
AATGGCCT | -0.164
CAAAAAGA | 0.0247
CGCGGGCC | -0.105
ATCCCGGG | 0.0417
AAAATTTG | 0.16
ATGTTCAA | 0.185
AGAACTGA | 0.0524
ACAACGGA | 0.304
CAGTGTCG | 0.0205
ATGGACAA | 0.485
ATTTCCTG | 0.206
GCGGAGCC | -0.139
ACGTCCTA | 0.354
GTAGACGA | 0.115
ACTCCTCG | -0.00289
CCCGGACA | 0.425
CTGAGCGA | 0.0585
ATAAAGTG | 0.154
ACTAGACG | 0.112
TCCATCCA | -0.00245
AAGTCCGG | 0.22

Sequence | PBM E-score
AGACATGC | 0.21
CTACAAAC | -0.0616
CGTGGAAA | 0.0488
AATATTGT | 0.35
CAGTTTAC | -0.0477
CCCTCTAC | -0.204
CAGTCACG | -0.198
ATGACATG | 0.361
AAGCTGCG | 0.00828
CTCTGTAC | 0.0138
AGCCTCAC | -0.223
CACAAAAC | 0.0522
CACGGCTG | -0.156
GCATGGAC | 0.268
AAGGACTA | -0.00885
CCCGACAC | -0.0956
CGACATAG | 0.15
GGACAAGA | 0.458
CGGACCAC | -0.0995
GTTGGAAA | 0.165
CAAGGACG | 0.148
CGGGACCA | -0.152
